Test results reported in PubChem BioAssay AID1347416 (National Center for Advancing Translational Sciences (NCATS), 2020).
About 1,600 (39%) of roughly 4,100 compounds were called active. Roughly 25% stayed inconclusive and do not appear here. Calls come from the whole dose curve; as a rule, active = well fitted inhibition curve with a large enough effect; inconclusive = small, poorly fitted or top-dose-only effect; inactive = no such curve, though single readings can be large or run the other way. Some of the results follow. Entries that show only a call come without a potency.

assay: qHTS Validation assay for Inhibitors of Plasmodium falciparum Dd2 growth in vitro; note: nearly all actives have a fitted effect of over 70% in size; settings: P. falciparum Dd2 in RBCs, SYBR Green growth, 72 h; series mostly up to 28.7 µM
Method in brief: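 P. falciparum Dd2-infected red blood cells (2.5% hematocrit, 0.3% parasitemia) grown 72 h at 37 °C under 5% O2 with compounds in a titration, 29 uM to 0.5 nM final. Growth read as SYBR Green-1 fluorescence after ~16 h lysis; artesunate 300 nM as positive control.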
Potency is the fitted concentration of half-maximal effect.

| Compound | Potency |
| --- | --- |
| CC(C)(C)c1ccc(C(=O)Nc2ccc(-c3nc4cc(Cl)ccc4o3)cc2)cc1 | inactive |
| O=C(Nc1ccncc1)c1cc(-c2cccc(Br)c2)nc2ccccc12 | 13.3 µM (active) |
| COc1ccc(CN2CCCn3nc(C)c(-c4ccccc4Oc4ccccc4)c32)cc1O | 9.44 µM (active) |
| CC(=O)Oc1c(-c2ccc(NC(=O)CC(C)C)cc2)c(-c2ccc(F)cc2)nn1-c1ccc(F)cc1 | 13.3 µM (active) |
| COc1ccc(C(=O)NC2(C(F)(F)F)C(=O)NC(C)=C2C#N)cc1 (stereo not drawn) | inactive |
| CCc1nc(NC(=O)C2c3ccccc3C(=O)N(CCOC)C23CCCC3)sc1C (stereo not drawn) | 5.96 µM (active) |
| COc1ccc(CNC[C@H]2O[C@H](Cc3cc(-c4ccccc4)on3)CC[C@@H]2O)cc1 | 3.85 µM (active) |
| COc1ccc(/C(C)=N/NC(=S)NCCc2ccccc2)c(O)c1 | 3.35 µM (active) |
| CCCn1c2c(c(=N)c3c1CCC3)CCC2 | 13.3 µM (active) |
| c1ccc(-c2noc(-c3ccn4c(CN5CCN(c6ccccn6)CC5)nnc4c3)n2)cc1 | inactive |
| O=C(COc1ccc(Cl)cc1)N1C[C@@H](CO)[C@H](c2ccccn2)C1 | inactive |
| Cc1cccc(NC(=O)Cn2c(C)cc3nc4n(c(=O)c32)CCCCC4)c1C | inactive |
| CCN1CCN(c2nc(SC)nc3sc4c(c23)CC(C)(C)OC4)CC1 | inactive |
| O[C@@H]1CC(CNCC2CCCC2)(COc2ccc(C(F)(F)F)cn2)C[C@@H]1O (stereo partly drawn) | 5.31 µM (active) |
| CC(C)N1C(=S)N(Cc2ccco2)C(=O)C1CC(=O)Nc1ccccc1 (stereo not drawn) | 1.68 µM (active) |
| CCCCN(C)CCNC(=O)c1cc2c(-c3cccc(OC)c3)nn(C)c2s1 | 6.68 µM (active) |
| Cc1ccc(-c2cc(=O)c3cc(C)ccc3[nH]2)cc1 | 10.6 µM (active) |
| c1ccc(Nc2cc3c(cn2)CN(Cc2ccc4[nH]ccc4c2)CCN3)cc1 | 1.37 µM (active) |
| CC(C)c1ccccc1NC(=O)C(Cc1c[nH]c2ccccc12)NC(=O)OC(C)(C)C (stereo not drawn) | inactive |
| CCN1CCN(Cc2ccc(NC(=O)c3cc(NC(=O)C(=O)c4c[nH]c5ccccc45)cc(OC)c3)cc2C(F)(F)F)CC1 | 0.668 µM (active) |
| CCC(=O)N1CCN(c2nc3c(s2)CC(C(=O)NCc2ccc(C)o2)CC3)CC1 (stereo not drawn) | inactive |
| N=c1ccn(Cc2ccc(Cl)cc2Cl)cc1 | 8.41 µM (active) |
| CC(C)[C@@H]1CN(C(=O)CCn2ccc(=O)[nH]c2=O)C[C@H]1NS(C)(=O)=O | inactive |
| Cc1ccc(S(=O)(=O)N2CCC(C(=O)NC3CCCC3)CC2)cc1Cl | inactive |
| CCOC(=O)c1c(NC(=O)C[n+]2ccc(N(C)C)cc2)sc(C)c1C | 1.33 µM (active) |

| Compound | Potency |
| --- | --- |
| Cc1onc(-c2ccc(Cl)cc2)c1-c1ccnn1S(=O)(=O)c1ccc(Cl)cc1 | 1.88 µM (active) |
| O=C(NCC12CCC=C1N(CC1CC1)C(=O)CC2)Nc1cccc(F)c1 (stereo not drawn) | inactive |
| Cc1ccc(/C=N/Nc2cc(C)nc(NCc3ccccc3)n2)cc1 | 5.31 µM (active) |
| O=C(NCc1ccccc1)N1CCC2(CC1)CC(N(C(=O)c1ccccc1)C1CC1)CCO2 (stereo not drawn) | inactive |
| CC(C)(C)c1ccc(N2C(=O)CSC2c2cccnc2)cc1 (stereo not drawn) | inactive |
| Cc1ccc(N(C)C2=NC(=O)CS2)cc1Cl | 9.44 µM (active) |
| O=C(Nc1ccc(Nc2ccncc2)cc1)c1ccc(Nc2ccnc3ccc([N+](=O)[O-])cc23)cc1 | 0.75 µM (active) |
| O=C(/C(=C/c1ccc(Cl)cc1)c1nc2ccccc2[nH]1)c1cccs1 | 2.11 µM (active) |
| CN1C(=O)COC[C@@H]1[C@H](O)c1ccc(NC(=O)c2ccccc2)cc1 | inactive |
| CN(C)c1ncc([N+](=O)[O-])cc1C(F)(F)F | inactive |
| Oc1ccc(CN2CC(CNc3ccccc3)C3(C2)CN(c2ccccc2)C3)cc1 (stereo not drawn) | 0.611 µM (active) |
| COc1cc2c(cc1O)CC[n+]1cc3c(OC)c(OC)ccc3cc1-2 | 7.5 µM (active) |
| CC1(CNc2ccccc2)COc2ccc(C(=O)NCc3cccc(F)c3)cc2N1 (stereo not drawn) | inactive |
| CC(C)(C)c1ccc(-c2cc(C[C@H]3CNCC[C@H]3CC(=O)N3CCN(c4ccccn4)CC3)no2)cc1 | 15 µM (active) |
| O=C(Nc1ccc(-c2nc3cc(NC(=O)c4ccccc4F)ccc3o2)cc1)c1ccccc1F | inactive |
| Cc1nc(-c2ccc(Cl)cc2)sc1CCNC(=O)c1ccco1 | inactive |
| COc1ccc(NC(=O)c2ccc3c(c2)NC(C)(COCC2CC2)CO3)cn1 (stereo not drawn) | inactive |
| COc1ccc(-n2nc3n(c2=O)CCN(C(=O)c2ccc(Cl)cc2)C3)cc1 | inactive |
| COc1ccc(C(=O)N2CCCC(n3cc(-c4nc(C(C)C)no4)nn3)C2)cn1 (stereo not drawn) | inactive |
| Cc1cc(=O)n(CC(=O)NCc2ccccc2Br)c(N(C)Cc2ccccc2)n1 | inactive |
| COc1ccccc1NC(=O)Cn1cccc1-c1nc(-c2ccc(F)cc2)no1 | inactive |
| COc1ccc(-c2cc(N3CCN(C(=O)c4c[nH]c5ccccc45)CC3)n[nH]2)cc1 | 15 µM (active) |
| CCN(CC(O)c1cccc(O)c1)C(=O)C12CC3CC(CC(C3)C1)C2 (stereo not drawn) | 4.73 µM (active) |
| CN1CCCN(C(=O)C2CCCO2)c2ccccc21 (stereo not drawn) | inactive |
| CCN1Cc2nc(OC)c(CNC(=O)C(C)n3cc(C)cn3)cc2C1=O (stereo not drawn) | inactive |

| Compound | Potency |
| --- | --- |
| CCc1ccc(C2=CC(c3cccc(C)c3)n3c(nc4ccccc43)N2)cc1 (stereo not drawn) | 15 µM (active) |
| CC1(C)[C@H]2CC[C@@H](CNC(=O)c3cccc4[nH]ccc34)[C@@H]1C2 | inactive |
| COc1cc(NC(=O)c2nnn(Cc3ccc(F)cc3)c2N)cc(OC)c1 | inactive |
| COc1cccc(C(=O)Nc2cccc(-c3cn4c(C)csc4n3)c2)c1OC | inactive |
| CN(C)C[C@@H]1CN(c2ccncn2)C[C@H]1NC(=O)c1cnco1 | inactive |
| COc1ccc(-c2cnc([C@@H]3COCCN3Cc3ccccc3O)[nH]2)cc1 | 17.2 µM (active) |
| O=C(c1ccco1)N1CC(Oc2cccc(-c3nc(-c4ccccc4)no3)c2)C1 | inactive |
| COc1cc2nc(Nc3ccc(C)c(C)c3)nc(N)c2cc1OC | 0.75 µM (active) |
| Cc1ccc(-c2cc3c(=O)n(CCNC(=O)c4cc(F)ccc4F)ccn3n2)c(C)c1 | inactive |
| CN(C)c1ccc(-c2ccnc(N[C@H]3CO[C@H]4[C@@H]3OC[C@@H]4NC(=O)NCc3ccccc3)n2)cc1 | inactive |
| O=C1NC2(CCN(Cc3ccc(C(F)(F)F)cc3)CC2)COc2ccccc21 | 8.41 µM (active) |
| COc1ccccc1CN1COc2ccc3c(oc(=O)c4ccccc43)c2C1 | 2.11 µM (active) |
| COc1ccc(C(O)(CCC(C)C)C(CN2CCOCC2)c2ccc(Cl)cc2)cc1 (stereo not drawn) | 6.68 µM (active) |
| Cc1oc(C(C)C)cc1C(=O)N1CC[C@](C)(O)[C@@H](O)C1 | inactive |
| COc1ccc(CN2CCC3(CC2)CC(O)CCO3)c(OC)c1 (stereo not drawn) | inactive |
| COc1cccc(CN(C)C2CCc3ccccc32)c1 (stereo not drawn) | inactive |
| COc1ccc(NC(=O)c2c(C)oc3ccc(O)c(CN4CCCCCC4)c23)cc1Cl | 1.88 µM (active) |
| CC(C)c1ccc(CC(=O)N2CCCc3ncc(C(=O)NCCc4c[nH]c5ccccc45)cc32)cc1 | 15 µM (active) |
| CCN1CCN(c2cc(C)c3cc(NC(=O)c4ccc(Br)o4)ccc3n2)CC1 | 6.68 µM (active) |
| CC(C)(C)NC(=O)c1ccc(-c2nnc3ccc(NC(=O)C4CC4)cn23)cc1 | 9.44 µM (active) |
| Cc1ccc(C)c(-c2[nH]ncc2CN2CCCC(CO)(CCc3ccccc3)C2)c1 (stereo not drawn) | inactive |
| COc1cccc(Cn2c(Oc3ccccc3)nc3c2c(=O)n(C)c(=O)n3C)c1 | 4.73 µM (active) |
| Cc1ccc(C)c(CN2C(=O)c3ccccc3S(=O)(=O)c3ccc(C(=O)N4CCCCCC4)cc32)c1 | inactive |
| CNC(=O)c1[nH]nc2c1CCc1cc(OC)ccc1-2 | inactive |
| CCCOC(=O)c1ccc(-c2c(C)noc2-c2ccc(OC)cc2O)o1 | 1.88 µM (active) |

| Compound | Potency |
| --- | --- |
| Oc1ccc(Cl)cc1CNCC1CCCCC1 | 4.22 µM (active) |
| CC(C)C(=O)NC(c1ccc([N+](=O)[O-])cc1)c1c(O)ccc2ccccc12 (stereo not drawn) | 13.3 µM (active) |
| O=C(c1ccc(-c2ncc3cnc(-c4ccccc4)cn23)cc1)N1CCc2cccnc21 | 17.2 µM (active) |
| COc1ccc(CCN(C)C(=S)Nc2cccc(C)c2)cc1OC | 2.11 µM (active) |
| CSc1cccc(NC(=O)Cn2c(-c3ccc(F)cc3)nc(C)c(CCO)c2=O)c1 | 13.3 µM (active) |
| Cc1ccc(S(=O)(=O)NC[C@H]2O[C@H](Cc3cc(-c4cccc(O)c4)on3)CC[C@@H]2O)cc1 | inactive |
| NC1CC(c2cc(N3CCCN(C(=O)c4ccoc4)CC3)ncn2)C1 (stereo not drawn) | inactive |
| CCOc1ccc(C(=O)NCc2nc3cccnc3n2Cc2cccc(OC)c2)cc1 | inactive |
| COc1ccc(NS(=O)(=O)c2cc(NC(=O)/C=C/c3cc(OC)c(OC)c(OC)c3)ccc2N2CCCCC2)cc1 | 6.68 µM (active) |
| CC(C)(C)c1ccc(CN(Cc2ccccc2)C(c2ccccn2)c2nnnn2C(C)(C)C)cc1 (stereo not drawn) | 4.73 µM (active) |
| Cc1nncn1C1CCN(S(=O)(=O)c2ccc(F)c(F)c2)CC1 | inactive |
| CCC(=O)N(C1CCOCC1)C1CCN(Cc2cc(F)ccc2F)CC1 | inactive |
| CCN1CCC(OCCCNC(=O)C2(CCO)CC23CCOCC3)CC1 (stereo not drawn) | inactive |
| CCOC(=O)C1=C(C)N=c2s/c(=C/c3ccc(OCC(=O)O)cc3)c(=O)n2C1c1cc(OC)c(OC)c(OC)c1 (stereo not drawn) | 1.88 µM (active) |
| CC1CCN(S(=O)(=O)c2ccc(NC(=O)c3ccco3)cc2)CC1 | inactive |
| O=C(NCc1ccco1)c1ccc2c(c1)N(Cc1ccc(F)cc1)C(=O)c1ccccc1S2(=O)=O | inactive |
| COc1ccc(C(=O)c2nccc3cc(OC)c(OC)cc23)cc1OC | inactive |
| Cc1cnc(C(=O)N[C@@H]2CCC[C@@H]2C(=O)NCc2ccc3c(c2)OCO3)cn1 | inactive |
| Cc1cccc(N2CCN(c3nc4ccccc4c4nnc(C)n34)CC2)c1C | 5.31 µM (active) |
| CCN(CC)S(=O)(=O)c1ccc(N2CCCCC2)c(NC(=O)C2=COCCO2)c1 | 6.68 µM (active) |
| CC(C)C(=O)Nc1oc(-c2ccccc2)cc1C#N | 6.68 µM (active) |
| CCNc1nc2c(c(=O)n(C)c(=O)n2C)n1Cc1ccc(F)cc1 | inactive |
| O=C(Cn1c(=O)n(Cc2ccc(C(=O)NCc3ccc4c(c3)OCO4)cc2)c(=O)c2ccccc21)Nc1cccc(Cl)c1 | 5.96 µM (active) |
